# Screening data (PubChem)
# An excerpt weighted towards active compounds, which were near 19% of everything screened.
# KB-3-1 cytotox = kills parental KB-3-1 adenocarcinoma cells; KB-3-1 viability, CellTiter-Glo ATP luminescence, 72 h; Potency, µM (doses to about 46.1 µM), most hits filed as cytotoxic; hit rate 1.4% among 400,000; note: nearly all actives have a fitted effect of over 60% in size
#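 Luminescent ATP read-out (CellTiter-Glo) measures survival of drug-naive KB-3-1 cells after 72 h compound exposure at 37 °C. Titration series was screened from lowest to highest concentration, with DMSO vehicle plates as background controls.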
# TDP1 cell noCPT = qHTS for Inhibitors of human tyrosyl-DNA phosphodiesterase 1 (TDP1): qHTS in cells in absence of CPT; DT40 Tdp1-/- hTDP1 cells, no CPT, ATP luminescence, 48 h; Potency, µM (top dose mostly 46.2 µM), inactives show top-dose activity change, negative = growth inhibition, usual class: inhibitors; hit rate 15% among 420,000; AID 686978, 2013; note: nearly all actives have a fitted effect of over 55% in size
#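 Luminescent ATP content (CellTiter-Glo) served as the growth readout. Knockout chicken DT40 cells expressing human TDP1 were exposed to compounds without camptothecin for a minimum 48 hr at 37 °C.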
# DT40 TDP1 CPT = DT40-hTDP1 cell growth loss with CPT | Potency, µM (top dose mostly 46.2 µM), for the others: at the highest dose activity change, negative = growth inhibition, most hits filed as inhibitors | hit rate 12% among 420,000 | chicken DT40 Tdp1-/-;hTDP1 cells + 20 nM CPT, ATP luminescence, 48 h; note: nearly all actives have a fitted effect of over 55% in size
#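 Chicken DT40 Tdp1-/- cells stably complemented with human TDP1 were seeded at 400 cells/well in medium containing 20 nM camptothecin, exposed to pin-transferred compounds, and grown at 37 °C for at least 48 hr. Viability was read as ATP luminescence.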
# KB-V1 cytotox = kills drug-selected multidrug resistant KB-V1 cells. AID 1347076. Potency, µM (titrated, usually from 46.1 µM), hits mostly cytotoxic. KB-V1 MDR cells viability, CellTiter-Glo, 72 h. hit rate 3.4% among 400,000; note: nearly all actives have a fitted effect of over 60% in size
#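 Following 72 h at 37 degrees C with compound, KB-V1 cell viability was read by CellTiter-Glo luminescence, medium being phenol-red-free DMEM plus 10% FBS; concentration-response parameters came from normalized, curve-fitted qHTS data.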
# HT1080 IDH1KD tx = toxicity to HT-1080 IDH1 knockdown cells (counter line) | HT-1080 IDH1 knockdown viability, ATP luminescence, 48 h | Potency, µM (top dose mostly 46.1 µM), for inactives: at the top dose activity, negative = toxicity, usual class: cytotoxic | hit rate 2% among 360,000;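 note: 0% = DMSO wells and -100% = cell-free medium wells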
#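 After a 2 h attachment period, IDH1KD HT-1080 cells took pin-transferred compound for 48 h at 37 °C; ATP-based luminescence after 10 min room-temperature reagent incubation reported viability.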
# HT1080NT lethal = kills 2HG-producing HT-1080-NT fibrosarcoma cells; AID 686970; hit rate 1.6% among 360,000; HT-1080-NT fibrosarcoma viability, CellTiter-Glo ATP luminescence, 48 h; Potency, µM (highest dose often 46.1 µM), for the others: top-dose activity, negative = less viability, actives largely listed as cytotoxic;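 note: NT is the 2HG producing partner of a matched IDH1 knockdown line; 0% = DMSO-treated cells and -100% = media-only wells without cells; nearly all actives have a fitted effect of over 55% in size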
#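 Fibrosarcoma NT cells, 750 per well in 5% FBS RPMI, were exposed to compound for 48 hours. Viability: CellTiter-Glo luminescence.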
# Starred values were filed as active, the others as inactive; i = inactive; ? = inconclusive; · = no result given; ! = a repeat was not active. Calls come from the whole dose curve; as a rule, active = well fitted curve in the direction sought with a large enough effect; inconclusive = small, poorly fitted or top-dose-only effect, or another doubt; inactive = no such curve, though single readings can be large; an effect the other way counts as inactive or inconclusive. Unless noted, % is set by controls: 0 for no effect and ±100 for the full control effect; potency is the fitted concentration of half-maximal effect.
SMILES,KB-3-1 cytotox,TDP1 cell noCPT,DT40 TDP1 CPT,KB-V1 cytotox,HT1080 IDH1KD tx,HT1080NT lethal
O=C1N=c2ccccc2=C1c1c(O)[nH]c2c(C(F)(F)F)cccc12,i,26µM*,21µM*,i,11%,5%
Oc1ccccc1/C=N/Nc1ccnc(SCc2ccccc2)n1,i,0.082µM*,0.065µM*,?,?,-32%
COc1ccccc1CNc1ncnc2c1nnn2C,·,-3%,15%,·,·,·
CSc1cccc(NC(=O)C2CCCN(C(=O)c3cnn(-c4ccc(F)cc4)c3-n3cccc3)C2)c1 (centres undefined),·,16µM*,18µM*,·,·,·
NC(=O)c1c(NC(=O)COC(=O)c2ccc(O)c(Cl)c2)sc2c1CCCC2,i,?,26µM*,i,8%,12%
COc1ccc(-c2cc(OC(=O)c3cccc(C)c3)c3c(C)oc(C)c3c(=O)c2)cc1,i,?,?,i,·,·
O=C(NCCOc1ccccc1)c1cc([N+](=O)[O-])ccc1N1CCOCC1,?,1.6µM*,1.8µM*,?,7.3µM*,?
CCOc1ccc(N2CC(NC(=O)CCc3ccccc3)CC2=O)cc1 (centres undefined),·,-1%,4%,·,·,·
COc1ccc(NC(=O)c2nc[nH]c2C(=O)N(C)CCO)cc1,i,3%,-14%,i,11%,-1%
COc1ccc(OCC(=O)NC(=S)Nc2ccccc2F)cc1,i,4%,1%,i,9%,2%
Cc1cc(Br)cn2c(Cc3ccccc3)c(C3CCCCC3)nc12,?,16µM*,18µM*,?,7%,2%
COc1ccc(OC)c(NC(=O)c2c(NC(=O)CCC(=O)O)sc3c2CCCCC3)c1,i,?,?,i,-4%,2%
CC1(Cc2ccc(OC(F)(F)F)cc2)C(=O)Nc2ccc(OC(F)(F)F)cc21 (centres undefined),i,?,?,i,?,?
CCC(=O)N1CCc2cc(S(=O)(=O)NC(CC(C)C)C(=O)NCc3cccc(OC)c3)ccc21 (centres undefined),i,-14%,-2%,i,·,·
C=Cn1cc[n+](CC(=O)c2ccc(C)cc2)c1,i,-24%,17%,i,13%,11%
O=c1c(CO)cc(CO)cc(CO)c1O,i,-29%,0%,i,0%,-9%
Cc1ccc(/C=c2\sc3nc(-c4cccnc4)nn3c2=O)cc1,i,29µM*,?,i,-1%,-1%
COC(=O)c1sc2ccccc2c1NC(=O)c1ccc(S(=O)(=O)N2CC(C)CC(C)C2)cc1 (centres undefined),i,18µM*,21µM*,i,-6%,5%
CN(CC(=O)Nc1cccc(S(=O)(=O)N2CCCC2)c1)CC(=O)Nc1ccc(Cl)c(C(F)(F)F)c1,?,16µM*,?,i,18µM*,9.2µM*
Cc1ccc2onc(CNC(=O)NCc3ccccc3)c2c1,i,-2%,-28%,i,·,·
CCOC(=O)C(=O)Nc1cc(C)on1,i,-1%,0%,i,12%,5%
CCOC(=O)N1CCN(C(=O)c2cccc(N3C(=O)NC4CC3(C)Oc3ccc(Cl)cc34)c2)CC1 (centres undefined),?,3.3µM*,?,i,7.3µM*,7.3µM*
CCc1ccccc1OCC(=O)Nc1ccc(S(=O)(=O)Nc2nc(C)cc(C)n2)cc1,·,?,-25%,·,·,·
O=C(NCc1nnc2c(C(F)(F)F)cc(Cl)cn12)c1cccnc1,i,3%,0%,i,2%,2%
OC(CNc1nc(C(F)(F)F)nc2ccccc12)c1ccccc1 (centres undefined),?,?,?,12µM*,?,?
SMILES,KB-3-1 cytotox,TDP1 cell noCPT,DT40 TDP1 CPT,KB-V1 cytotox,HT1080 IDH1KD tx,HT1080NT lethal
CC(=O)C1=NN(c2ccccc2)C(c2cccs2)N1c1ccc(N(C)C)cc1 (centres undefined),?,4µM*,2.2µM*,i,2.5µM*,7.1µM*
COC(=O)c1c(-c2cccs2)csc1NC(=O)COc1ccc(C(C)C)cc1,·,21µM*,?,·,·,·
COc1cc(C(O)c2nc(-c3cccc(C(F)(F)F)c3)cs2)ccc1F (centres undefined),i,?,16µM*,i,?,?
CCc1ccc(CNC(=O)c2cc3n(n2)CCCN(Cc2ccccc2)C3=O)cc1,i,?,16µM*,?,·,·
CCCS(=O)(=O)NC(=O)C1(C)CCCN(C(=O)c2c(C)noc2C)C1 (centres undefined),i,-8%,7%,i,21%,13%
COc1ccc(C(=O)NC(=S)Nc2cc(C)ccn2)cc1[N+](=O)[O-],i,?,16µM*,i,-23%,-25%
O=C(NC1CCc2ccccc21)c1cc(COc2c(F)cccc2F)on1 (centres undefined),i,0%,-21%,?,-3%,-3%
Cc1ccc(C2c3[nH]c4ccccc4c3C[C@H]3C(=O)N(c4ccccc4C(=O)NCCN4CCOCC4)C(=O)N23)cc1 (some centres undefined),i,-91%,-91%,i,-6%,-9%
Clc1cccc(CSc2nnc(C3CCNCC3)o2)c1,i,?,-26%,i,·,·
Cc1nnsc1S(=O)c1ccc(Br)cc1 (centres undefined),i,?,18µM*,i,-1%,-3%
O=S(=O)(Nc1ccccc1OC(F)F)c1ccc(S(=O)(=O)N2CCCC2)cc1,i,?,?,18µM*,-2%,-2%
CC1CN(C(=O)c2cc3cc(F)ccc3[nH]2)CC(C)O1 (centres undefined),i,-12%,-25%,i,0%,-1%
COc1c(C(=O)Nc2ccc(Cc3ccncc3)cc2)ccc2ccccc12,13µM*,23µM*,?,2.9µM*,-21%,-10%
O=C(NCc1ccccc1)c1nn(-c2ccccc2)nc1CO,·,?,-28%,·,·,·
O=C(c1ccccc1)c1ccc(Cn2cc(-c3ccccc3)nn2)cc1,?,7.3µM*,7.3µM*,0.65µM*!,-15%,-9%
COc1ccc(C=O)cc1CSc1ncccc1C(=O)O,i,-11%,24%,?,10%,16%
OCCNc1ncnc2c1sc1nc(N3CCOCC3)c3c(c12)CCC3,?,15µM*,?,?,7%,-8%
